Screening data from PubChem.
TGFb SMAD3 inh = TGF-b pathway inhibition; HepG2 CAGA-GFP TGF-b/SMAD3 reporter, GFP fluorescence, 18 h; TGF-beta stimulated, 500 pg/mL final; Potency, µM (highest dose often 46.1 µM), for inactives: at the top dose activity, negative = inhibition, hits mostly inhibitors; 410,000 compounds, 1.2% hits; note: potency is the fitted concentration of half-maximal effect; % is set by controls: 0 for no effect and ±100 for the full control effect; nearly all actives have a fitted effect of over 65% in size
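Read-out: total well GFP (ex488/em500-530) summed from mean per-cell fluorescence. Cells: HEPG2 CAGA-GFP, 1% FBS DMEM, 18 h at 37 degrees C with 500 pg/mL final TGF-beta. Unstimulated wells served as the full-inhibition control; stimulated DMSO wells = 0%.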
HepG2 viability = kills HepG2 cells in TGF-b inhibitor counter-screen | Potency, µM (series often up to 46.1 µM), for the others: at the highest dose activity change, negative = cytotoxicity, usual class: cytotoxic | HepG2 CAGA-GFP viability, ATP luminescence, 18 h | 410,000 compounds, 0.76% hits; note: potency is the fitted concentration of half-maximal effect
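HepG2 CAGA-GFP cells (1000/well, DMEM with 1% FBS) received compound, then TGF-beta at 500 pg/mL final, and were incubated 18 hours at 37 degrees C. Viability was read by CellTiter-Glo luminescence. Media-only wells were set as complete cell-killing and DMSO as no toxicity.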
IL1B secr inh = inhibitors of inflammasome signaling (IL-1 beta secretion). THP-1 LPS/ATP IL-1B secretion, AlphaLISA, 16 h; stronger effect = lower value. activity change, % at 57.5 µM. 360,000 compounds, 4.7% hits; in the data active = activity change below about -50%; inconclusive = mostly about -30% to -49%; note: % is set by controls: 0 for no effect and ±100 for the full control effect
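Secreted IL-1B measured by AlphaLISA bead assay after 16 h compound exposure of THP-1 cells; compounds (final up to 57.5 uM) added 1 h before LPS (250 ng/mL) and ATP (1.25 mM) stimulation; lower signal means less secretion.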
TDP1 block = inhibitors of human tyrosyl-DNA phosphodiesterase TDP1. Q9NUW8. recombinant TDP1, AlphaScreen DNA substrate cleavage. 350,000 compounds, 0.28% hits. AID 485290. Potency, µM (series often up to 130 µM), without a hit: top-dose activity change, negative = inhibition, most hits filed as inhibitors; note: potency is the fitted concentration of half-maximal effect; % is set by controls: 0 for no effect and ±100 for the full control effect; nearly all actives have a fitted effect of over 40% in size
Target sequence (Q9NUW8 whole entry, looked up): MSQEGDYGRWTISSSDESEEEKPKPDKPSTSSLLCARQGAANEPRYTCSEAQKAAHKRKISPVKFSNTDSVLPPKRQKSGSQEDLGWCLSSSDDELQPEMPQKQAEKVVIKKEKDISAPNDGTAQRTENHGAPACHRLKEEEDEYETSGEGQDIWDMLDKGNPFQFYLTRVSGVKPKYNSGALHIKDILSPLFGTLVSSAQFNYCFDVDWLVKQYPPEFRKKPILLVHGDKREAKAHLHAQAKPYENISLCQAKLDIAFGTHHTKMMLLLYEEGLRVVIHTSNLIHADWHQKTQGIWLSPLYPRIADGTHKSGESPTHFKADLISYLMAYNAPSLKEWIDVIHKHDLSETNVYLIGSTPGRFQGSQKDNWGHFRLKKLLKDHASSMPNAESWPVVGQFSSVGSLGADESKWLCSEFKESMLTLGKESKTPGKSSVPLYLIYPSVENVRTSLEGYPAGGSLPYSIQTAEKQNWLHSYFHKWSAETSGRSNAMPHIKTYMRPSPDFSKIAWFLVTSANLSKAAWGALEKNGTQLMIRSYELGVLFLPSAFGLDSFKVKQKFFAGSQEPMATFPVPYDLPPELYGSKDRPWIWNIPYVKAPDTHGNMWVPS
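Recombinant E. coli-expressed Tdp1 (1 nM) preincubated with compound 15 min at RT, then 5'-biotin/3'-phosphotyrosine-FITC DNA substrate (15 nM) added for 5 min. AlphaScreen beads (10 ug/ml) added, 10 min RT; tyrosine-FITC cleavage read as signal loss.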
TDP1 cell CPT = growth inhibition of DT40 Tdp1-/-;hTDP1 cells with camptothecin (screen for TDP1 inhibitors) | chicken DT40 Tdp1-/-;hTDP1 cells + 20 nM CPT, ATP luminescence, 48 h | Potency, µM (top dose mostly 46.2 µM), for inactives: at the top dose activity change, negative = growth inhibition, most hits filed as inhibitors | 420,000 compounds, 12% hits | AID 686979; note: potency is the fitted concentration of half-maximal effect; % is set by controls: 0 for no effect and ±100 for the full control effect; nearly all actives have a fitted effect of over 55% in size
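Cell growth measured by CellTiter-Glo luminescence after a minimum 48 h, 37 C compound exposure with 20 nM CPT in Tdp1-knockout DT40 cells stably expressing hTDP1, seeded 400/well; qHTS titration format.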
DT40 TDP1 no CPT = qHTS for Inhibitors of human tyrosyl-DNA phosphodiesterase 1 (TDP1): qHTS in cells in absence of CPT; DT40 Tdp1-/- hTDP1 cells, no CPT, ATP luminescence, 48 h; Potency, µM (series often up to 46.2 µM), inactives show at the top dose activity change, negative = growth inhibition, actives largely listed as inhibitors; 420,000 compounds, 15% hits; note: potency is the fitted concentration of half-maximal effect; % is set by controls: 0 for no effect and ±100 for the full control effect; nearly all actives have a fitted effect of over 55% in size
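Stably hTDP1-transfected Tdp1-null chicken DT40 cells were treated with library compounds minus camptothecin and grown for at least 48 hr at 37 °C, after which cellular ATP was quantified by luminescence.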
* hit, by the source's call; [ ] = remark or other dose. Rows were chosen to be rich in hits. Some 18% of all compounds tested hit in one or more screens of this group. Unless noted, calls come from the whole dose curve; as a rule, active = well fitted curve in the direction sought with a large enough effect; inconclusive = small, poorly fitted or top-dose-only effect, or another doubt; inactive = no such curve, though single readings can be large; an effect the other way counts as inactive or inconclusive.

For O=C(NCc1cccc(Cl)c1)c1cccc2c(-c3cccnc3)coc12 the results were TGFb SMAD3 inh inconclusive, HepG2 viability -44.1%, IL1B secr inh inconclusive, TDP1 cell CPT 16.4µM* and DT40 TDP1 no CPT inconclusive.
Screening O=C(Nc1ccccc1C(=O)OCc1cc(=O)n2nc(C3CC3)sc2n1)c1ccc(Cl)cc1 returned TGFb SMAD3 inh -15.0%, HepG2 viability -13.5%, TDP1 block -6.2%, TDP1 cell CPT -26.6% and DT40 TDP1 no CPT -21.1%.
For CN(C)CCCNC(=O)C(=O)Nc1ccc2c(c1)N(S(=O)(=O)c1cccs1)CCC2 the results were TGFb SMAD3 inh 3.9%, HepG2 viability -23.7%, IL1B secr inh -14.7, TDP1 block 0.2%, TDP1 cell CPT inconclusive and DT40 TDP1 no CPT inconclusive.
For CCOC(=O)N1CCN(C(=O)COC(=O)c2ccc(N(C)C)cc2)CC1 the results were TGFb SMAD3 inh 1.9%, HepG2 viability -0.9%, IL1B secr inh 0.8, TDP1 block 0.4%, TDP1 cell CPT inconclusive and DT40 TDP1 no CPT 1.5%.
Screening C=CCn1c(-c2ccc(S(=O)(=O)N3CCOCC3)cc2)csc1=Nc1ccccc1 returned TGFb SMAD3 inh -2.0%, HepG2 viability -11.6%, IL1B secr inh inconclusive, TDP1 block 9.3%, TDP1 cell CPT 6.51µM* and DT40 TDP1 no CPT 6.51µM*.
Screening CC(=O)Nc1ccc(C2=NN(c3ccccc3)C(c3ccccc3)C2)cc1 (stereo not drawn) returned TGFb SMAD3 inh -21.8%, HepG2 viability -24.1%, IL1B secr inh 34.8, TDP1 cell CPT inconclusive and DT40 TDP1 no CPT 23.1µM*.
`CCOC(=O)N1CCC2(CC1)C(C#N)=C(N)Oc1c2sc2nc(C)cc(C)c12` gave TGFb SMAD3 inh -20.3%, HepG2 viability -36.0%, IL1B secr inh -13.8, TDP1 block -2.3%, TDP1 cell CPT inconclusive and DT40 TDP1 no CPT 16.4µM*.
Cc1ccccc1CS(=O)(=O)c1ccc(C(=O)N2CCOCC2)cc1[N+](=O)[O-] was read as TGFb SMAD3 inh -21.0%, HepG2 viability -55.2%, IL1B secr inh -87.9*, TDP1 block 6.3%, TDP1 cell CPT inconclusive and DT40 TDP1 no CPT 11.6µM*.
Cc1ccc(CCNC(=O)CN(c2ccc(C)cc2)S(=O)(=O)c2c(C)noc2C)cc1 was read as TGFb SMAD3 inh -11.5%, HepG2 viability -5.5%, IL1B secr inh -5.4, TDP1 block 1.6%, TDP1 cell CPT inconclusive and DT40 TDP1 no CPT 16.4µM*.
Screening O=C(Nc1ccc2nc(-c3cccnc3)[nH]c2c1)c1ccccc1F returned TGFb SMAD3 inh -3.2%, HepG2 viability -8.5%, IL1B secr inh 175.8, TDP1 block 7.2%, TDP1 cell CPT inconclusive and DT40 TDP1 no CPT inconclusive.
`CC(C)OC(=O)c1cccc(C(=O)OCc2ccco2)n1` gave TGFb SMAD3 inh -12.7%, HepG2 viability 7.08µM*, IL1B secr inh -73.8*, TDP1 block -6.0%, TDP1 cell CPT inconclusive and DT40 TDP1 no CPT 20.6µM*.
CCCCC1=CC2=CC(=O)C(C)(OC(=O)c3cnc4ccccc4n3)C(=O)C2=CO1 (stereo not drawn) was read as TDP1 block 3.7%.
Screening CC(C)Nc1nc(Nc2ccc(C#N)cc2)c2sccc2n1 returned TGFb SMAD3 inh 24.5%, HepG2 viability -28.4%, IL1B secr inh -1.0, TDP1 cell CPT 14.6µM* and DT40 TDP1 no CPT 25.9µM*.
O=C(O)CSc1ncnc2sc3c(c12)CCCC3 was read as TGFb SMAD3 inh -3.4%, HepG2 viability 6.5%, IL1B secr inh 20.6, TDP1 block 4.8%, TDP1 cell CPT -2.1% and DT40 TDP1 no CPT -24.1%.
COc1ccc(C(C)(C)C)cc1NC(=O)Nc1ccc2c(c1)OCO2 was read as TGFb SMAD3 inh inconclusive, HepG2 viability -2.5%, IL1B secr inh inconclusive, TDP1 block 6.7%, TDP1 cell CPT inconclusive and DT40 TDP1 no CPT inconclusive.
Screening Cc1cccc(CN2C(=O)N/C(=C/c3cc(C)n(-c4cc(C)ccn4)c3C)C2=O)c1 returned TGFb SMAD3 inh -6.0%, HepG2 viability -0.7%, IL1B secr inh -58.2*, TDP1 block 9.8%, TDP1 cell CPT inconclusive and DT40 TDP1 no CPT 23.1µM*.
For COC(=O)c1ccc2nc(-c3ccc(F)cc3)c(Cc3ccccc3C(F)(F)F)n2c1 the results were IL1B secr inh 49.6, TDP1 cell CPT -10.2% and DT40 TDP1 no CPT -22.7%.
For Cc1ccc(Cn2c(CNS(=O)(=O)c3c(C)cc(C)cc3C)nc3cccnc32)cc1 the results were TGFb SMAD3 inh inconclusive, HepG2 viability -18.6%, TDP1 block 5.5%, TDP1 cell CPT 16.4µM* and DT40 TDP1 no CPT inconclusive.
Screening Cc1ccccc1NS(=O)(=O)c1nnc(NC(=O)c2ccccc2C)s1 returned TGFb SMAD3 inh 1.4%, HepG2 viability -10.7%, IL1B secr inh 15.4, TDP1 block 6.5%, TDP1 cell CPT 6.0% and DT40 TDP1 no CPT -12.6%.
For CCOc1ccccc1C(=O)Nc1nnc(C(C)C)s1 the results were TGFb SMAD3 inh -1.9%, HepG2 viability -3.2%, IL1B secr inh -15.8, TDP1 block 3.9%, TDP1 cell CPT inconclusive and DT40 TDP1 no CPT inconclusive.
For Cc1c(Cl)cccc1NC(=S)N1CCC(C(N)=O)(N2CCCCC2)CC1 the results were TGFb SMAD3 inh -19.3%, HepG2 viability 1.8%, IL1B secr inh 13.8, TDP1 block 0.0%, TDP1 cell CPT -24.7% and DT40 TDP1 no CPT -1.7%.
Screening N#CCC(=O)N/N=C/c1ccc(N2N=C(c3ccccc3)CC2c2ccccc2)cc1 (stereo not drawn) returned TGFb SMAD3 inh 32.8%, HepG2 viability -18.7%, IL1B secr inh -7.4, TDP1 block -4.1%, TDP1 cell CPT 23.1µM* and DT40 TDP1 no CPT 18.4µM*.
Screening COC(=O)c1cc(C)sc1NC(=O)CN1CCN(C(=O)C2CCCO2)CC1 (stereo not drawn) returned TGFb SMAD3 inh 15.8%, HepG2 viability 0.0%, IL1B secr inh inactive, TDP1 block -2.9%, TDP1 cell CPT 6.1% and DT40 TDP1 no CPT -15.2%.
For Cc1nn(-c2ccccc2)c(OC(=O)c2ccccc2Br)c1S(=O)(=O)c1ccccc1 the results were TGFb SMAD3 inh -12.2%, HepG2 viability 9.2%, TDP1 block 2.5%, TDP1 cell CPT -10.7% and DT40 TDP1 no CPT -20.2%.
`O=C(C=Cc1ccc2c(c1)OCO2)OCC=Cc1ccc2c(c1)OCO2` gave TGFb SMAD3 inh 9.7%, HepG2 viability -7.8%, IL1B secr inh -9.6, TDP1 cell CPT 19.0% and DT40 TDP1 no CPT -15.2%.
For Oc1c(N=NC(=S)Nc2ccccc2F)c2ccccc2n1Cc1ccc(Cl)cc1 the results were TGFb SMAD3 inh -16.3%, HepG2 viability -23.1%, IL1B secr inh -11.2, TDP1 block 2.9%, TDP1 cell CPT 4.61µM* and DT40 TDP1 no CPT 5.8µM*.
